Experimental findings from PubChem BioAssay (NCI) are described below.

About 83,000 compounds went through this panel and 20% of them were active in at least one assay; those are over-represented in the sample as a whole.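 Treatment: one concentration, 48 hours, 96-well format. Scoring: percent growth, with anything below 10 considered active.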 Unmarked numbers belong to inactive results. Activity calls are given as the source filed them.

Among the test systems are SK-MEL-2 melanoma; EKVX NSCLC; SN12C renal; UO-31 renal; TK-10 renal; ACHN renal; CAKI-1 renal; CCRF-CEM leukemia; MOLT-4 leukemia; A498 renal.
What all share (test): NCI-60 one-dose screen, 48 h (100 = growth as untreated, 0 = no growth, -100 = all killed)
Common to all, as to conditions: 10 µM unless noted

For `C=C1C(=O)O[C@H]2[C@H]1CC/C(COC(=O)C(=O)c1c[nH]c3ccc(Cl)cc13)=C\CC[C@@]1(C)O[C@@H]21`, the growth is -58.9% (active) in the experiment with SK-MEL-2 melanoma; -73.6% (active) with EKVX NSCLC; -86.8% (active) in the experiment with SN12C renal; -94.4% (active) with UO-31 renal; -96.4% (active) in the experiment on TK-10 renal; -84.3% (active) with ACHN renal. Also, the growth was -87.5% (active) with CAKI-1 renal, -41.3% (active) with CCRF-CEM leukemia and -12.4% (active) in the experiment on MOLT-4 leukemia.
As for `Cc1nc2sc(C(=O)Nc3ccccn3)c(N)c2cc1C(C)O` (stereo unspecified), the growth was 53.9% with SK-MEL-2 melanoma; 86% in the experiment on EKVX NSCLC; 93.7% with SN12C renal; 78.4% with UO-31 renal; 79.4% in the experiment with TK-10 renal; 89% in the experiment with ACHN renal. Also, the growth in the experiment with CAKI-1 renal is 85.5%; with CCRF-CEM leukemia, 49.6%; with MOLT-4 leukemia, 64.1%.
For `COc1ccc(-c2cn(Cc3cc4ccccc4s3)nn2)cc1OCCN1CCCCC1`, the growth in the experiment with SK-MEL-2 melanoma is 90.8%; in the experiment on EKVX NSCLC it was 84.3%; with SN12C renal, 81.6%; in the experiment with UO-31 renal, 37.2%; in the experiment with TK-10 renal it was 90.1%; in the experiment on ACHN renal it was 89.4%. For the same compound, the growth with CAKI-1 renal was 78.9%; with CCRF-CEM leukemia, 62.2%; in the experiment on MOLT-4 leukemia, 53%.
With `N=C(N)c1ccc(-c2ccc(-c3ccccc3)o2)o1`, the growth in the experiment on SK-MEL-2 melanoma is 45.1%; with EKVX NSCLC, 51.9%; in the experiment on SN12C renal, 39%; in the experiment with UO-31 renal, 41.9%; in the experiment on TK-10 renal, 60.5%; in the experiment with ACHN renal, 38.5%. The growth was 37.4% in the experiment on CAKI-1 renal, 48.7% in the experiment on A498 renal, 15.4% in the experiment with CCRF-CEM leukemia and 15.6% in the experiment with MOLT-4 leukemia.
As to `Cn1c(=O)c2[nH]c(SC/C(=N/O)c3ccc(Br)cc3)nc2n(C)c1=O`, the growth in the experiment on SK-MEL-2 melanoma is 33.6%; in the experiment on EKVX NSCLC it was 43.2%; in the experiment with SN12C renal it was 17%; with UO-31 renal, 4.1% (active); in the experiment on TK-10 renal it was -30.6% (active); with ACHN renal it was -58.4% (active). The figures for the growth with CAKI-1 renal, with CCRF-CEM leukemia and in the experiment on MOLT-4 leukemia were -45.3% (active), 83.9% and 94.7%, respectively.
With `O=C(/C=C/c1ccccc1)c1ccc(-n2cc(CN3CCN(c4cc5c(cc4F)c(=O)c(C(=O)O)cn5C4CC4)CC3)nn2)cc1`, the growth with SK-MEL-2 melanoma is 96.8%; in the experiment on EKVX NSCLC, 94%; in the experiment on SN12C renal, 45.8%; in the experiment with UO-31 renal it was 62.5%; in the experiment with TK-10 renal, 83.3%; with ACHN renal, 93.5%. Moreover, the growth in the experiment with CAKI-1 renal is 61.4%; in the experiment with CCRF-CEM leukemia, 64.9%; with MOLT-4 leukemia it was 84.1%.
For the compound `O=C(c1c[nH]c2ccccc12)c1n[nH]c(=S)n1-c1ccc([N+](=O)[O-])cc1`, the growth in the experiment with SK-MEL-2 melanoma is 86.4%; in the experiment on EKVX NSCLC, 94.6%; in the experiment with SN12C renal, 92.8%; with UO-31 renal, 75.2%; in the experiment on TK-10 renal, 117%; with ACHN renal it was 96.1%. The growth with CAKI-1 renal was 85.4%; with CCRF-CEM leukemia it was 85.1%; in the experiment on MOLT-4 leukemia, 86%.
As for `CC(=O)c1sc(-c2ccc(F)cc2)cc1O`, the growth with SK-MEL-2 melanoma was 107%; with EKVX NSCLC, 99.7%; with SN12C renal, 109%; in the experiment with UO-31 renal, 88.5%; in the experiment on TK-10 renal, 95.1%; with CAKI-1 renal, 93.3%. Besides, the growth with A498 renal is 102%; in the experiment with CCRF-CEM leukemia, 97.6%; with MOLT-4 leukemia, 93.4%.
In the case of `COc1ccc(/C=C(\C(=O)NCc2cccnc2)S(=O)(=O)c2ccccc2)cc1OC`, the growth was 54.6% in the experiment with SK-MEL-2 melanoma; 38.9% in the experiment with EKVX NSCLC; 10.9% in the experiment with SN12C renal; 38.8% with UO-31 renal; 46.4% in the experiment with TK-10 renal; 52.8% in the experiment with ACHN renal. Moreover, the growth in the experiment with CAKI-1 renal was 36.1%; with CCRF-CEM leukemia, 9.07% (active); in the experiment on MOLT-4 leukemia it was 39.3%.
In the case of `O=C(/C=C/C12c3ccccc3C(c3ccccc31)C1C(=O)NC(=O)C12)c1ccco1` (stereo unspecified), the growth in the experiment on SK-MEL-2 melanoma was 7.24% (active); in the experiment on EKVX NSCLC, 55.6%; in the experiment on SN12C renal, 22.6%; in the experiment on UO-31 renal it was 42%; with TK-10 renal, 33.6%; with ACHN renal it was 45.6%. Besides, the growth is 48.1% with CAKI-1 renal, -5.48% (active) in the experiment with CCRF-CEM leukemia and 6.25% (active) with MOLT-4 leukemia.
`COc1ccc(N/N=C/c2cn(-c3ccc(C(=O)O)cc3)nc2-c2cc3ccccc3oc2=O)cc1`: the growth with SK-MEL-2 melanoma is 60.3%; in the experiment with EKVX NSCLC, 46.6%; with SN12C renal, 89.2%; with UO-31 renal, 22.8%; with TK-10 renal it was 97.1%; in the experiment with ACHN renal, 28.6%. Also, the growth in the experiment with CAKI-1 renal was 60.8%; in the experiment with CCRF-CEM leukemia, 32.9%; in the experiment on MOLT-4 leukemia, 34.6%.
In the case of `Nc1ccc(-c2ccncc2)cc1NC(=O)N1CCCC1`, the growth is 87.9% in the experiment with SK-MEL-2 melanoma; 104% in the experiment with EKVX NSCLC; 100% with SN12C renal; 88.7% with UO-31 renal; 85.2% in the experiment with TK-10 renal; 108% with ACHN renal. Also, the growth in the experiment with CAKI-1 renal is 95%; with CCRF-CEM leukemia, 88.1%; with MOLT-4 leukemia it was 87%.
As for `Clc1ccc(-c2nc(C(Cl)Cl)nc3cc(-c4ccccc4)nn23)cc1`, the growth in the experiment with SK-MEL-2 melanoma was 84.5%; with EKVX NSCLC, -12.8% (active); with SN12C renal it was 65.1%; in the experiment on UO-31 renal it was 47.3%; in the experiment on TK-10 renal it was 36.8%; in the experiment on ACHN renal it was -52.8% (active). Besides, the growth was -15.8% (active) with CAKI-1 renal, 53.4% with CCRF-CEM leukemia and 31.7% in the experiment on MOLT-4 leukemia.
In the case of `O=C(Nc1cc(Cl)ccc1O)c1ccccc1Nc1ccnc(C(F)(F)F)c1`, the growth in the experiment with SK-MEL-2 melanoma is 31.8%; in the experiment with EKVX NSCLC, 75.8%; in the experiment with SN12C renal it was 3.5% (active); in the experiment on UO-31 renal, 1.11% (active); in the experiment on TK-10 renal it was 74.5%; in the experiment with ACHN renal, 7.95% (active). Also, the growth is 72.1% in the experiment on CAKI-1 renal, -2.43% (active) in the experiment on CCRF-CEM leukemia and -25% (active) in the experiment with MOLT-4 leukemia.
Regarding `CN1CCN(c2ccc(NC3=CC(=O)c4ncncc4C3=O)cc2)CC1`, the growth in the experiment on SK-MEL-2 melanoma was -54% (active); in the experiment with EKVX NSCLC, -87.1% (active); with SN12C renal, -75.6% (active); in the experiment with UO-31 renal, -98.3% (active); in the experiment on TK-10 renal it was -82.3% (active); in the experiment with ACHN renal it was -96.2% (active). Also, the growth was -96% (active) with CAKI-1 renal, 3.21% (active) with CCRF-CEM leukemia and -28.4% (active) in the experiment with MOLT-4 leukemia.
